Inconclusive results are not listed. Activity calls are given as the source filed them. Unless noted, calls come from the whole dose curve.
Tests used:
[1] = Nuclear factor erythroid 2-related factor 2/antioxidant responsive element (Nrf2/ARE) small molecule agonists: qHTS cell viability counter screen in human keratinocytes (AID 1919968; active = well fitted curve in the direction sought with a large enough effect in the repeat runs; an effect the other way counts as inactive or inconclusive; note: nearly all actives have a fitted effect of over 55% in size)
Summary of the method: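 KeratinoSens HaCaT cells, 1,500/well, preincubated 5 h, then exposed to compounds in DMSO for 23 h at 37 C/5% CO2. Viability read as CellTiter-Fluor fluorescence after 1 h, in the same wells as the ARE-luciferase read.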

[2] = Nuclear factor erythroid 2-related factor 2/antioxidant responsive element (Nrf2/ARE) small molecule agonists: luciferase reporter gene qHTS assay in human keratinocytes (AID 1919969); note: nearly all actives have a fitted effect of over 35% in size; note: potency is the fitted concentration of half-maximal effect
[3] = molecular target: Gonadotropin-releasing hormone receptor (Homo sapiens) (UniProt P30968); assay: Human gonadotropin-releasing hormone receptor (GnRHR) small molecule agonists, calcium flux assay in GnRHR-HEK293 cells (AID 1920063); note: nearly all actives have a fitted effect of over 35% in size
Chain of Gonadotropin-releasing hormone receptor (Homo sapiens) (P30968 whole entry, looked up): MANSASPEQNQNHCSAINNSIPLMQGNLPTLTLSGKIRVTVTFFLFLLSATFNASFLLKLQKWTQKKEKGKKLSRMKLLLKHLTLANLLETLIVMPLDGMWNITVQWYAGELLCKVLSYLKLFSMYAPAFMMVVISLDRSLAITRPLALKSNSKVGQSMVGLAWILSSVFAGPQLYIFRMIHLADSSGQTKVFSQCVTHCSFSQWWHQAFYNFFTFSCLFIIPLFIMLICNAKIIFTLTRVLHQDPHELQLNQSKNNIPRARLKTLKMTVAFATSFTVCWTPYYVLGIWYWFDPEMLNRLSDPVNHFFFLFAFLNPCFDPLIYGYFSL
Summary of the method: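 HEK293 cells stably expressing human GnRHR were dye-loaded for 1 h at 37 C. Compound was added in agonist mode and fluorescence (Ex/Em 480/540) recorded kinetically for 3 min. Fifteen concentrations, triplicates.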

[4] = molecular target: KiSS-1 receptor (Homo sapiens) (UniProt Q969F8); assay: Human kisspeptin (KISS1R) small molecule agonists, calcium flux assay in KISS1R-HEK293 cells (AID 1920064; active = well fitted curve in the direction sought with a large enough effect in the repeat runs; an effect the other way counts as inactive or inconclusive)
Chain of KiSS-1 receptor (Homo sapiens) (Q969F8 whole entry, looked up): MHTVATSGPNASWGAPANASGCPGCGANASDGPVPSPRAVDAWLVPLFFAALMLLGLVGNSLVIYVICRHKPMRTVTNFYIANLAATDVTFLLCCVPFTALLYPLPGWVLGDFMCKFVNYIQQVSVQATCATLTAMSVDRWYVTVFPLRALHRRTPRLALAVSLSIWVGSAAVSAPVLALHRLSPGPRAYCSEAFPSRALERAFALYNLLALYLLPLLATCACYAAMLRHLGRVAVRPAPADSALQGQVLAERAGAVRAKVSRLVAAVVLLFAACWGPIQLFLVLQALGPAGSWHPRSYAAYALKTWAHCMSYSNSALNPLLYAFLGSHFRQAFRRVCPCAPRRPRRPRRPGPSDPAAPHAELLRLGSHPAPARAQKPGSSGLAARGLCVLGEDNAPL
Summary of the method: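 HEK293 cells stably expressing human KISS1R were loaded with calcium dye for 1 h at 37 C, then given compound; fluorescence (Ex/Em 480/540) was read kinetically for 3 min. Fifteen concentrations, triplicate.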

[5] = G protein-coupled receptor (GPCR) small molecule agonists, calcium flux assay: HEK293 wild type cell line counter screen (AID 1920065)
Summary of the method: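 Wild-type HEK293 cells plated 18 h, loaded with calcium dye 1 h at 37 C, then compounds added in agonist mode (ATP as positive control). Kinetic fluorescence Ex/Em 480/540 recorded 3 min at 1 sec intervals; 15 concentrations, triplicate.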

[6] = p53 small molecule agonists, cell-based qHTS assay with human liver microsomes: qHTS cell viability counter screen (AID 1963579); note: nearly all actives have a fitted effect of over 45% in size
Summary of the method: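 p53RE-bla cells (4,000/well) were pre-incubated 5 h at 37 C, then given compounds in DMSO plus human liver microsomes (0.5 mg/mL final) and NADPH (0.5 mg/mL final) for 16 h at 37 C. Viability was read by CellTiter-Glo luminescence.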

[7] = p53 small molecule agonists, cell-based qHTS assay with rat liver microsomes: qHTS cell viability counter screen (AID 1963580); note: nearly all actives have a fitted effect of over 45% in size
Summary of the method: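 p53RE-bla HCT-116 cells (4,000/well) rested 5 h at 37 C, then given Tox21 compounds in DMSO with rat liver microsomes (0.5 mg/mL final) plus NADPH (0.5 mg/mL final) for 16 h at 37 C. Viability read by CellTiter-Glo luminescence after 30 min at room temperature.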

[8] = p53 small molecule agonists, cell-based qHTS assay: qHTS cell viability counter screen (AID 1963581); note: nearly all actives have a fitted effect of over 45% in size
Summary of the method: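 p53RE-bla HCT-116 cells, compounds added 5 h after plating and incubated 16 h at 37 C. Cytotoxicity measured in the same wells as intracellular ATP by CellTiter-Glo luminescence after 30 min at room temperature.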

[9] = molecular target: 5-hydroxytryptamine receptor 2A (Homo sapiens) (UniProt P28223); assay: 5-hydroxytryptamine receptor 2A (HTR2A) small molecule antagonists, cell-based qHTS assay (AID 1963586); note: nearly all actives have a fitted effect of over 45% in size; note: potency is the fitted concentration of half-maximal effect
Chain of 5-hydroxytryptamine receptor 2A (Homo sapiens) (P28223 whole entry, looked up): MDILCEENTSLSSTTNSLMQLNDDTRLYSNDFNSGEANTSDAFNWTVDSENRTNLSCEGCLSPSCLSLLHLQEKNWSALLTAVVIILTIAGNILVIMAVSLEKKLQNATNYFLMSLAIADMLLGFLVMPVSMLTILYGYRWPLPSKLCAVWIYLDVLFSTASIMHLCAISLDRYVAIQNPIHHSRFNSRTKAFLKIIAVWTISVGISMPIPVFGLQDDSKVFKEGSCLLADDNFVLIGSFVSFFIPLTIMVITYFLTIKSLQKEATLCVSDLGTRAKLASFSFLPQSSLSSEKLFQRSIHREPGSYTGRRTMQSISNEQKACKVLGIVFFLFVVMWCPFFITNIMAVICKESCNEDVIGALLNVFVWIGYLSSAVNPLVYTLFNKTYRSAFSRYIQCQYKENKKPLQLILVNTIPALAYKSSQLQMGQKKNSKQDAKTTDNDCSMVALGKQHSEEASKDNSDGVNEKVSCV
Summary of the method: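 Antagonist-mode intracellular calcium assay: DOI (4 nM) added after 5 min compound pre-incubation at room temperature to dye-loaded HTR2A-CHO cells. Fluorescence followed for 3 min, sampled every second.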

[10] = molecular target: 5-hydroxytryptamine receptor 2A (Homo sapiens) (UniProt P28223); assay: 5-hydroxytryptamine receptor 2A (HTR2A) small molecule agonists, cell-based qHTS assay (AID 1963587); note: nearly all actives have a fitted effect of over 30% in size
Summary of the method: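 HTR2A-CHO cells, plated 18 h at 37 C/5% CO2, dye-loaded 1 h at 37 C; compounds in DMSO added by pin tool (agonist mode). Intracellular calcium flux read as kinetic fluorescence on FDSS over 2 min at 1 s intervals.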

[11] = molecular target: Muscarinic acetylcholine receptor M1 (Homo sapiens) (UniProt P11229); assay: Cholinergic receptor muscarinic 1 (CHRM1) small molecule antagonists, cell-based qHTS assay (AID 1963588); note: nearly all actives have a fitted effect of over 40% in size; note: potency is the fitted concentration of half-maximal effect
Chain of Muscarinic acetylcholine receptor M1 (Homo sapiens) (P11229 whole entry, looked up): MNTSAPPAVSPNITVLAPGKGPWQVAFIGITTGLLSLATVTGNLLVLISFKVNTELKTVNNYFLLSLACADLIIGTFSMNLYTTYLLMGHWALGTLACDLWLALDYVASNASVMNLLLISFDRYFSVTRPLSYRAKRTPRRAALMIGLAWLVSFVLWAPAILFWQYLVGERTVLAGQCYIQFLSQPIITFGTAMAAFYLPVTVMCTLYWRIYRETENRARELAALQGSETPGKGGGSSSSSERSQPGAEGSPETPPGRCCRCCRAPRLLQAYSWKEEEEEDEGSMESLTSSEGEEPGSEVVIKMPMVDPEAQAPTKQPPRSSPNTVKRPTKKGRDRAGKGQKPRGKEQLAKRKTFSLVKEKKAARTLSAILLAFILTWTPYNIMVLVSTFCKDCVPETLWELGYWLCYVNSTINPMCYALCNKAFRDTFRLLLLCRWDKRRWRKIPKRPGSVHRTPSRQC
Summary of the method: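 CHRM1-CHO calcium-flux assay, antagonist mode. Cells were seeded 18 h, dye-loaded 1 h at 37 C and given compound for 5 min at RT, then acetylcholine was added at 50nM. FDSS fluorescence was read 3 min; 15 concentrations, three runs.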

[12] = molecular target: Muscarinic acetylcholine receptor M1 (Homo sapiens) (UniProt P11229); assay: Cholinergic receptor muscarinic 1 (CHRM1) small molecule agonists, cell-based qHTS assay (AID 1963589); note: nearly all actives have a fitted effect of over 35% in size
Summary of the method: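 CHO cells stably expressing human CHRM1 were loaded with calcium dye for 1 h at 37 C, then compound was added in agonist mode. Intracellular calcium fluorescence was followed kinetically at 1 s intervals. Fifteen concentrations were tested in three independent runs.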

[13] = cAMP Responsive Elements (CRE) small molecule agonists, cell-based qHTS assay (AID 1963590)
Summary of the method: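 CRE-bla HEK 293T cells, 2,000/well in DMEM with 10% dialyzed FBS and 25 mM HEPES, pre-incubated 18 h at 37 C, then exposed to compound 3 h at 37 C. Beta-lactamase reporter read with LiveBLAzer B/G FRET substrate after 2 h at room temperature.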

[14] = cAMP Responsive Elements (CRE) small molecule antagonists, cell-based qHTS assay (AID 1963591; active = well fitted inhibition curve with a large enough effect in the signal ratio in the repeat runs, not every such curve was filed as active; the % refers to the signal ratio)
Summary of the method: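 CRE-bla HEK293T cells plated 18 h, then given compound plus NKH477 at 0.25 uM final for 3 h at 37C. Beta-lactamase reporter read with LiveBLAzer B/G FRET substrate after 2 h at room temperature.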

[15] = molecular target: Beta-2 adrenergic receptor (Homo sapiens) (UniProt P07550); assay: Adrenergic beta2 receptor (ADRB2) small molecule antagonists, cell-based qHTS assay (AID 1963592); note: nearly all actives have a fitted effect of over 50% in size; note: potency is the fitted concentration of half-maximal effect
Chain of Beta-2 adrenergic receptor (Homo sapiens) (P07550 whole entry, looked up): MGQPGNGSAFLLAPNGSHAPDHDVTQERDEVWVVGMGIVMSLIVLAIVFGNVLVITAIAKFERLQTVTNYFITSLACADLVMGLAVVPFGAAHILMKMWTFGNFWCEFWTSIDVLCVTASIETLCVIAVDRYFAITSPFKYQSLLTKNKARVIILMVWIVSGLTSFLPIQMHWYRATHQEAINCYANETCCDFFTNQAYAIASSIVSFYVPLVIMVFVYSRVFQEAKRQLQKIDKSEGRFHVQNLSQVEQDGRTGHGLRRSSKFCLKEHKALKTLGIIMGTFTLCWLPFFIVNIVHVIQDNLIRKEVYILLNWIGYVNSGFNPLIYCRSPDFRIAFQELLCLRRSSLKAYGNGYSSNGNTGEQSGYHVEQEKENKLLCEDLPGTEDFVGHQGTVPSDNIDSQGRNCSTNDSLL
Summary of the method: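 Cells (CHO, stable ADRB2 overexpression) incubated 18-20hr at 37C; compounds added from DMSO; agonist mix (1nM isoproterenol, 100uM IBMX, 25uM Ro-20-1724) added; 0.5hr RT; d2-cAMP and anti-cAMP-cryptate added; 1hr RT; 665/615 nm read.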

[16] = molecular target: D(2) dopamine receptor (Homo sapiens) (UniProt P14416); assay: Dopamine D2 receptor (DRD2) small molecule antagonists, cell-based qHTS assay (AID 1963595; active = well fitted inhibition curve with a large enough effect in the signal ratio in the repeat runs, with a control signal flat; the % refers to the signal ratio; note: potency is the fitted concentration of half-maximal effect)
Chain of D(2) dopamine receptor (Homo sapiens) (P14416 whole entry, looked up): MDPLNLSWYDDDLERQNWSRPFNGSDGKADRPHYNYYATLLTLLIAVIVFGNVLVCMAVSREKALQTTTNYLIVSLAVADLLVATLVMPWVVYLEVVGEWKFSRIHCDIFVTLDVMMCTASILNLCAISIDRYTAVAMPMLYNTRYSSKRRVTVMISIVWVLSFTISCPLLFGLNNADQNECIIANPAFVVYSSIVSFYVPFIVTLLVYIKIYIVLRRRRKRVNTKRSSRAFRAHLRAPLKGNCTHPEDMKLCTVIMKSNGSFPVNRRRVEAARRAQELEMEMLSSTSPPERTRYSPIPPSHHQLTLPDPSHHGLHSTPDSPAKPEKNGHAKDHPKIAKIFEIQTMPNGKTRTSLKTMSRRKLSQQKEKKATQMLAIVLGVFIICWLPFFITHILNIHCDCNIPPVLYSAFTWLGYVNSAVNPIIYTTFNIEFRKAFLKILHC
Summary of the method: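 HTRF cAMP read-out at 665 and 620 nm emission (340 nm excitation). Antagonist mode: compounds were tested against 12 nM quinpirole in DRD2-HEK293 cells, with 200 nM NKH477 raising cAMP and 0.1 mM Ro20-1724 blocking its breakdown.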

[17] = molecular target: D(2) dopamine receptor (Homo sapiens) (UniProt P14416); assay: Dopamine D2 receptor (DRD2) small molecule agonists, cell-based qHTS assay (AID 1963594); note: nearly all actives have a fitted effect of over 35% in size
Summary of the method: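 HEK293 cells stably expressing DRD2 were cultured 24 h at 37 C, then given Ro20-1724 (0.1 mM final) and compounds for 10 min at room temperature. NKH477 (200nM) was then added for 30 min. cAMP was read by HTRF.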

[18] = molecular target: Beta-2 adrenergic receptor (Homo sapiens) (UniProt P07550); assay: Adrenergic beta2 receptor (ADRB2) small molecule agonists, cell-based qHTS assay (AID 1963593);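 note: CHO cells stably overexpressing human ADRB2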
Summary of the method: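 CHO cells stably over-expressing ADRB2 were plated overnight at 37C, then dosed with compounds plus a stimulation mix containing 100uM IBMX and 25uM Ro-20-1724 for 0.5hr at room temperature. cAMP was measured by HTRF competition, 1hr.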

Measured: Potency

C[C@]12CCC(=O)C=C1CC[C@H]1[C@@H]3CC[C@](O)(C(=O)CO)[C@@]3(C)C[C@H](O)[C@@]12F
not listed: [17] | [18]
inactive: all other assays above

COC(=O)CC(C)=O
not listed: [14] | [15] | [18]
inactive: all other assays above

Cc1ccc(C(C)OC(=O)C2(C)CCC(C(=O)O)C2(C)C)cc1 (stereo not given)
not listed: [14] | [18]
inactive: all other assays above

CCC(=O)OCCOc1ccccc1
not listed: [15] | [18]
inactive: all other assays above

O=C1c2ccccc2C(=O)c2cc(S(=O)(=O)O)ccc21
not listed: [14]
inactive: all other assays above

CN1CC(=O)N2[C@H](c3ccc4c(c3)OCO4)c3[nH]c4ccccc4c3C[C@@H]2C1=O
not listed: [13]
inactive: all other assays above

CC(CN(CCN(CC(C)OCCO)CC(C)OCCO)CC(C)OCCO)OCCO (stereo not given)
not listed: [14]
inactive: all other assays above

Cc1ccc(N)cc1S(=O)(=O)O
not listed: [14] | [17]
inactive: all other assays above

O=C(O)[C@@H]1CSCN1
not listed: [14] | [17]
inactive: all other assays above

CC(=O)OCC(=O)NCCCOc1cccc(CN2CCCCC2)c1
not listed: [17] | [18]
inactive: all other assays above

COC(=O)c1ccc(C(=O)OC)c(C(=O)OC)c1
not listed: [14]
inactive: all other assays above

CCCCNCC
not listed: [14] | [18]
inactive: all other assays above

NNC(=O)CCCCC(=O)NN
not listed: [13] | [15]
inactive: all other assays above

CC(C)c1ccc2ncccc2c1
not listed: [14] | [16] | [18]
inactive: all other assays above

O=S(=O)(O)SSS(=O)(=O)O
not listed: [15] | [16]
inactive: all other assays above

BrCCOc1ccccc1
not listed: [17] | [18]
inactive: all other assays above

CCCOC(OCCC)OCCC
not listed: [14]
inactive: all other assays above

C1COCO1
not listed: [15]
inactive: all other assays above

O=CN(CCO)CCO
not listed: [17] | [18]
inactive: all other assays above

CC(C)c1ccc2cc(C(C)C)ccc2c1
active: [2] 48.6 µM
not listed: [13] | [15]
inactive: all other assays above

CCCCCC(C)O (stereo not given)
not listed: [13]
inactive: all other assays above

COP(=O)(O)OP(=O)(O)OC
active: [2] 24.3 µM
not listed: [17] | [18]
inactive: all other assays above

CCOc1ccccc1OCCN[C@H](C)Cc1ccc(OC)c(S(N)(=O)=O)c1
active: [15] 8.41 µM | [16] 1.19 µM
not listed: [17] | [18]
inactive: all other assays above

CC(C)=CCCC(C)CC(=O)O (stereo not given)
not listed: [14] | [18]
inactive: all other assays above

COc1cc2c(cc1OC)[C@@H]1CC(=O)[C@@H](CC(C)C)CN1CC2
not listed: [14] | [15]
inactive: all other assays above

O/N=C/C=N/O
not listed: [13]
inactive: all other assays above

O=C1OC(=O)c2c(Br)c(Br)c(Br)c(Br)c21
not listed: [14]
inactive: all other assays above

CC[N+](CC)(CC)CCOC(=O)C(C1CCCC1)C1CCCC1
active: [11] 0.0016 µM
not listed: [13] | [14]
inactive: all other assays above

CCOC(=O)OCC
not listed: [15] | [18]
inactive: all other assays above

COC1CCC=CO1 (stereo not given)
not listed: [17] | [18]
inactive: all other assays above

Clc1nc2ccccc2nc1Cl
active: [2] 55.1 µM
not listed: [15] | [18]
inactive: all other assays above

C=CCOC(=O)c1ccc(C(=O)OCC=C)c(C(=O)OCC=C)c1
active: [9] 33.4 µM
not listed: [13]
inactive: all other assays above
